We go through 39 compounds from PubChem BioAssay (NCATS).

Results filed as inconclusive are left out. Unmarked numbers belong to inactive results. Activity calls are given as the source filed them. Calls come from the whole dose curve; as a rule, active = well fitted curve in the direction sought with a large enough effect; inconclusive = small, poorly fitted or top-dose-only effect, or another doubt; inactive = no such curve, though single readings can be large; an effect the other way counts as inactive or inconclusive.
Note: nearly all actives have a fitted effect of over 70% in size.
Potency is the fitted concentration of half-maximal effect.

Luciferin 4-monooxygenase (Photinus pyralis), sequence (P08659 whole entry, looked up): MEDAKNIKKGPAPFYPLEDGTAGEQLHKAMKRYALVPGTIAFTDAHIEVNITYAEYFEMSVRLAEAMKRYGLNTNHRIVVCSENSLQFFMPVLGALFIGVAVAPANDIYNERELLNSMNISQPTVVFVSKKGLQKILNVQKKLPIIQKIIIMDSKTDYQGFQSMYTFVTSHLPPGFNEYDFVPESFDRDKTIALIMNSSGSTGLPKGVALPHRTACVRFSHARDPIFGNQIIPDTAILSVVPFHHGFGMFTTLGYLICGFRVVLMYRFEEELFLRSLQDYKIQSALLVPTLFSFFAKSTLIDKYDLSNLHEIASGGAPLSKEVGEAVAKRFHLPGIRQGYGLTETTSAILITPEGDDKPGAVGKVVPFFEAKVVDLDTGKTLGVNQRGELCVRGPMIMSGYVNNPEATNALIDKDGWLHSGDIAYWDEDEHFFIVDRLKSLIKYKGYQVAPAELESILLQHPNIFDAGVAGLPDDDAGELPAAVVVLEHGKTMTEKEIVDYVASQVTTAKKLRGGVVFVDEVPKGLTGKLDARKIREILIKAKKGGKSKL

The first experiment has as its target Luciferin 4-monooxygenase (Photinus pyralis) (UniProt P08659). The experiment can be described thus: Biochemical firefly luciferase enzyme assay for NPC (AID 624030).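 For activity change, negative = inhibition: purified P. pyralis luciferase at 10 nM with luciferin and ATP substrate; 0% = DMSO and -100% = full luciferase inhibition by PTC124 control.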 To be noted: purified P. pyralis luciferase, luminescence, 5 min; series mostly up to 58.6 µM; activity change, negative = inhibition: at the top concentration. Summed up:
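Purified P. pyralis luciferase at 10 nM in 50 mM Tris Acetate (final), luminescence read within 5 minutes of enzyme addition to compounds. Activity normalised to PTC124 versus DMSO; concentration-response curves classed by r2, magnitude and activity.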
In the case of `COc1cc2c(cc1OC)[C@@H](Cc1cc(OC)c(OC)c(OC)c1)[N+](C)(CCCOC(=O)CC/C=C/CCC(=O)OCCC[N+]1(C)CCc3cc(OC)c(OC)cc3[C@H]1Cc1cc(OC)c(OC)c(OC)c1)CC2` (some centres not stated), the “activity change, negative = inhibition” value was 8.3%. The same measure, in the same setting: the figure for `FC(F)(F)C(F)(F)C(F)(F)C(F)(F)C(F)(F)C(F)(F)F` is 1.17%. Still for that read-out and setting: the figure for `Cc1nc(NS(=O)(=O)c2ccc(N)cc2)nc(C)c1Br` is 2.3%. Regarding `O=C(O)CCC(=O)c1ccc(-c2ccccc2)cc1`, the Potency is 4.36 µM (active). On to `O=P(O)(O)OC[C@H](O)CO`, for which the “activity change, negative = inhibition” value was 3.03%.

For the compound `CC(=O)Nc1ccc(NC(=S)NC(=O)c2ccc(C(C)(C)C)cc2)cc1`, the “activity change, negative = inhibition” value is -12.9%. In the case of `Nc1ncnc2c1ncn2CCOCP(=O)(O)O`, the “activity change, negative = inhibition” value was -4.99%. Regarding `O=C(O)c1cc(N=Nc2ccc(O)c(C(=O)O)c2)ccc1O`, the Potency was 9.07 µM (active).

Test system in the next experiment: not listed separately
As to the kind of experiment: S16 Schwann cell viability assay (CellTiter-Glo assay) (AID 624031).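 For activity change, negative = cytotoxicity: native untransfected S16 rat Schwann cells; cellular ATP luminescence as a viability measure; plate controls were DMSO-treated cells for no effect and cell-free wells for full effect.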 Conditions: S16 rat Schwann cells viability, 24 h; series mostly up to 57.5 µM; activity change, negative = cytotoxicity: at the top concentration. The essentials:
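Parental S16 cells, 24 h compound, 37 °C. ATP-luminescence viability; DMSO = 0% activity, empty wells as reference; curves classified by fit quality and efficacy.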
On to `CC(=O)Oc1cc(C(F)(F)F)ccc1C(=O)O`, for which the “activity change, negative = cytotoxicity” value was 9.21% [at 25.7 µM]. As to `O=C(O)CCC/C=C\C[C@@H]1[C@@H](/C=C/[C@@H](O)COc2cccc(C(F)(F)F)c2)[C@H](O)C[C@@H]1O`, the “activity change, negative = cytotoxicity” value is -3.38%.

Take `CC(C)CCCC(C)NC(C)C` (configuration not stated): the “activity change, negative = cytotoxicity” value is 21.4%. The same measure, in the same setting: the figure for `CCC(C)[C@@H](N)C(=O)O` (some centres not stated) is -4.73%; for `Cc1cccc(C)c1NC(=O)NC1=CCCN1C` it is 0%; for `CC(C)(COP(=O)(O)OP(=O)(O)OC[C@H]1O[C@@H](n2cnc3c(N)ncnc32)[C@H](O)[C@@H]1OP(=O)(O)O)C(O)C(=O)NCCC(=O)NCCS` (some centres not stated) it is -6.16%. On to `CC(=O)c1ccc2c(c1)N(CCCN1CCN(CCO)CC1)c1ccccc1S2`, for which the Potency was 28.7 µM (active).

Consider `OCCCNc1ccccc1`, for which the “activity change, negative = cytotoxicity” value was 0%. With `O=C(O)/C=C/C(=O)Nc1ccc(S(=O)(=O)Nc2nccs2)cc1`, the “activity change, negative = cytotoxicity” value is -0.965%. `CN1CCc2c(c3ccccc3n2Cc2ccccc2)C1`: the “activity change, negative = cytotoxicity” value is -21.7% [at 25.7 µM].

Turning to `CCN(CC)CCOc1ccccc1OC`, the “activity change, negative = cytotoxicity” value was 0%. The same measure, in the same setting: the figure for `CC/C=C\C/C=C\C/C=C\C/C=C\C/C=C\CCCC(=O)O` is -12.1%; for `O=C(NNCNNC(=O)c1ccncc1)c1ccncc1` it is -4.71%; for `O=C(CCCN1CCC(C(=O)c2ccc(F)cc2)CC1)c1ccc(F)cc1` it is 5.03%. With `OC1OC[C@@H](O)[C@H](O)[C@@H]1O` (some centres not stated), the “activity change, negative = cytotoxicity” value is -3.36%. As for `O=C1[O][Bi][O]c2ccccc21`, the “activity change, negative = cytotoxicity” value is 9.75%.

`CC(=O)Nc1c(I)c(C(=O)O)c(I)c(N(C)C(C)=O)c1I`: the “activity change, negative = cytotoxicity” value was -13.4%. In the case of `CCCCCCCCCCCC(=O)OCC(O)CO` (configuration not stated), the “activity change, negative = cytotoxicity” value is 13.7%. As for `O=P(O)(O)OC[C@H]1O[C@](O)(COP(=O)(O)O)[C@@H](O)[C@@H]1O`, the “activity change, negative = cytotoxicity” value is -13.2%.

For `C=CC(=O)O`, the “activity change, negative = cytotoxicity” value was 7.32%. For the compound `CC(C)CCCCCCc1ccc(O)cc1`, the “activity change, negative = cytotoxicity” value was 3.42%. As for `O=C(O)CCCC/C=C(\c1ccccc1)c1cccnc1`, the “activity change, negative = cytotoxicity” value is -3.31%.

Consider `O=C(CCCCCCCCCCCCC1CCCC1)Nc1ccc(S(=O)(=O)c2ccc(NC(=O)CCCCCCCCCCCCC3CCCC3)cc2)cc1`, for which the “activity change, negative = cytotoxicity” value was -17.8%. In the case of `CCCCCCCCCCCCOCCCN`, the “activity change, negative = cytotoxicity” value is -7.77%. Consider `COc1ccc(/C=N/NC(=O)c2ccncc2)c(C(=O)O)c1OC`, for which the “activity change, negative = cytotoxicity” value was 9.09%. In the case of `[O]=[Bi][O][Bi]=[O]`, the “activity change, negative = cytotoxicity” value is 3.91%. On the same count and under the same terms, the figure for `O=C(O)c1ccc(NC(=O)[C@H](Cc2ccc(O)cc2)NC(=O)c2ccccc2)cc1` is 5.43%; for `CC(=O)Nc1ccc(OC(C)=O)cc1` it is 3.89%; for `CCOC(=O)[C@@H](N)CS` it is 4.97%. Turning to `Cc1cc(-c2ccc(N=Nc3c(S(=O)(=O)O)cc4cc(S(=O)(=O)O)cc(N)c4c3O)c(C)c2)ccc1N=Nc1c(S(=O)(=O)O)cc2cc(S(=O)(=O)O)cc(N)c2c1O`, the Potency is 12.8 µM (active).

In the case of `CCCCCCCCCCCCCCCCCCCCCC(=O)Nc1ccn([C@@H]2O[C@H](CO)[C@@H](O)[C@@H]2O)c(=O)n1`, the “activity change, negative = cytotoxicity” value was -8.45%. Regarding `COc1cc2c(cc1OC)[C@@H](Cc1cc(OC)c(OC)c(OC)c1)[N+](C)(CCCOC(=O)CC/C=C/CCC(=O)OCCC[N+]1(C)CCc3cc(OC)c(OC)cc3[C@H]1Cc1cc(OC)c(OC)c(OC)c1)CC2` (some centres not stated), the “activity change, negative = cytotoxicity” value was 4.49%. On the same count and under the same terms, the figure for `FC(F)(F)C(F)(F)C(F)(F)C(F)(F)C(F)(F)C(F)(F)F` is 1.65%. Same read-out and setting: the figure for `Cc1nc(NS(=O)(=O)c2ccc(N)cc2)nc(C)c1Br` is -25.2%; for `O=C(O)CCC(=O)c1ccc(-c2ccccc2)cc1` it is 11.7% [at 25.7 µM]; for `O=P(O)(O)OC[C@H](O)CO` it is 9.55%. Regarding `CC(=O)Nc1ccc(NC(=S)NC(=O)c2ccc(C(C)(C)C)cc2)cc1`, the “activity change, negative = cytotoxicity” value was -19.6%. With `Nc1ncnc2c1ncn2CCOCP(=O)(O)O`, the “activity change, negative = cytotoxicity” value is -9.19%.

Turning to `O=C(O)c1cc(N=Nc2ccc(O)c(C(=O)O)c2)ccc1O`, the “activity change, negative = cytotoxicity” value was -23.9%.
